Max response data for 99 compounds are collected here from PubChem BioAssay AID2314 (National Center for Advancing Translational Sciences (NCATS), 2010).

About 37,000 (12%) of roughly 300,000 compounds were called active. Many of the other results were omitted from the sample, so actives are more common in it than they were. A number with no mark means an inactive call. Rule as the data show it: active = max response mostly above about 13% (no sharp cut-off); inactive = mostly below about 14%.

The nature of the test: Cycloheximide Counterscreen for Small Molecule Inhibitors of Shiga Toxin. Also: read at 38.3 µM for the half of the compounds with a filed dose; 0% is about no effect. The following applies: cell reporter, cycloheximide protein synthesis inhibition counterscreen; active compounds read high.
Turning to `CCCCCC(=O)Nc1ccc(S(=O)(=O)Nc2ccc(Cl)nn2)cc1`, the max response was 5.65%.
`COc1ccc(-c2nnc(SC(=O)N3c4ccccc4Sc4ccccc43)o2)cc1`: the max response was 9.5%.
The value for `CCOC(=O)c1sc(-c2cccc([N+](=O)[O-])c2)cc1N` was 19% (active); that for `O=C(COc1ccc(Cl)cc1)NC(=S)Nc1ccccc1N1CCOCC1` was 1.2%.
The value for `CCc1ccc(N(CC(=O)NCc2cccnc2)S(=O)(=O)c2ccccc2)cc1` was 9.39%.
The value for `COc1ccc(-c2cc(C(=O)NC(Cc3c[nH]c4ccccc34)C(=O)O)c(C)o2)cc1OC` (centres undefined) was 32.9% (active); that for `CCCc1cc(C(=O)N2CCCC(CO)(CCCc3ccccc3)C2)n(C)n1` (centres undefined) was 9.31%; that for `CCCc1cc(=O)oc2c(C)c(OCC(=O)N3CCC(C(=O)O)CC3)ccc12` was -2.94%.
In the case of `COc1cc(C(=O)NCc2cc3cc(Cl)ccc3n2C)cc(OC)c1OC`, the max response is 9.33%.
In the case of `CCC1=Nc2cc(C(=O)NCCCN3CCOCC3)ccc2Sc2ccc(Br)cc21`, the max response was -2.78%.
With `O=C(Cc1ccccc1)Nc1c(Cl)ccc2nsnc12`, the max response is -0.56%.
Take `COc1cccc(-n2c(=S)sc3c(=O)n(-c4ccccc4C)c(SCC(=O)O)nc32)c1`: the max response was -1.2%.
Consider `C=CCn1c(SCCOc2ccc(OC)cc2)nnc1C(NC(=O)c1ccc(OC)cc1)C(C)C` (centres undefined), for which the max response is -2.43%.
The value for `Cc1nc2ccccc2cc1OCc1ccc(F)cc1` was 37.2% (active).
In the case of `COc1ccc(C(C)NC(=O)C23CC4CC(CC(C4)C2)C3)cc1` (centres undefined) it was -0.477%.
The value for `COc1cccc(NC(=O)c2ccc(S(=O)(=O)N(C)C)cc2)c1` was 9.95%; that for `COc1ccc(NC(=O)COC(=O)c2ccncc2)c(OC)c1` was 0.0404%.
Regarding `Cc1nonc1NC(=O)CSc1nc2ccccc2cc1C#N`, the max response is 29.2%.
The value for `CC(C)(C)C1CCC(=NNC(=O)c2cc(-c3ccccc3)n[nH]2)CC1` (centres undefined) was 5.64%; that for `COc1ccc(C(=O)N/N=C2\CCS(=O)(=O)c3ccc(F)cc32)cc1OC` was -4.85%.
In the case of `NC(=O)COC(=O)/C=C/c1ccc2ccccc2n1` it was 16.4% (active); in that of `C=CCN1C(=O)C(O)(CC(=O)c2ccccn2)c2ccccc21` (centres undefined), -4.4%; in that of `CCOc1ccc(NC(=O)NNC(=O)c2ccc(Cl)cc2Cl)cc1`, -2.33%.
With `C[C@@H]1O[C@@H](OC[C@H]2O[C@@H](Oc3cc(O)c4c(c3)O[C@H](c3ccc(O)c(O)c3)CC4=O)[C@H](O)[C@@H](O)[C@@H]2O)[C@H](O)[C@H](O)[C@H]1O`, the max response was -3.85%.
In the case of `O=C(CCCc1ccccc1)NCc1ccccc1` it was 28.4% (active); in that of `CCOc1ccc(C(C(=O)NCCOC)N(CCOC)C(=O)CCC(=O)Nc2ccccn2)cc1` (centres undefined), 1.47%.
In the case of `CC(=O)Nc1ccc(NC(=O)C2CCCN2S(=O)(=O)c2cccc(C(F)(F)F)c2)cc1` (centres undefined) it was 0.889%.
The value for `O=C(/C=C/Sc1ncn[nH]1)c1ccc(Cl)cc1` was 35.4% (active).
With `CC1=C/C(=N\OS(=O)(=O)c2ccccc2)C=CC1=O`, the max response is 35% (active).
The value for `COc1ccc(CCNC(=O)CSc2nc(-c3ccc(OC)c(OC)c3)ccc2C#N)cc1` was -0.296%.
The value for `COC(=O)C1=CN(Cc2ccc(OC)cc2)C=C(C(=O)OC)C1c1ccc(O)c(OC)c1` was -3.7%; that for `O=C(Nn1cnnc1)c1ccc([N+](=O)[O-])cc1` was -3.89%.
In the case of `O=C(O)c1ccc(Cn2c(=S)[nH]c3cc(Cl)ccc3c2=O)cc1` it was -2.92%; in that of `COc1ccccc1N(CC(=O)Nc1ccccc1C(=O)N1CCCC1)S(C)(=O)=O`, -4.06%; in that of `CCCOc1ccc(NC(=O)C2CCCNC2=O)cc1` (centres undefined), 16.5%.
For the compound `O=C1CCN(C(=S)NCCc2ccccc2)CC1`, the max response was 16%.
Regarding `Cc1cccc(-n2c(O)c(/C=N/N3CCOCC3)c(=O)[nH]c2=S)c1`, the max response is -8.26%.
In the case of `Cc1cccc(C)c1NC(=O)C(Cl)C(=O)c1ccccc1` (centres undefined) it was -3.97%; in that of `Cn1cc(Cl)c(C(=O)NNC(=S)Nc2cccc(Cl)c2)n1`, 42% (active).
The value for `O=C(O)c1ccc(COCC(F)(F)F)cc1` was -3.85%.
In the case of `COc1ccccc1CN(C)C(=O)c1cc2ccccc2o1` it was 7.81%; in that of `Cc1cc(O)c(C(=O)/C=C/c2c(F)c(F)c(F)c(F)c2F)c(=O)o1`, 35.8% (active).
As for `O=C(Nc1ccc2c(c1)OCO2)C1CC(c2c(F)cccc2Cl)=NO1` (centres undefined), the max response is 31.8% (active).
In the case of `CCOC(=O)c1ccc(NC(=S)N2CCCC2)cc1` it was 9.83%; in that of `COc1ccccc1-n1c(C)nc2cc(C(=O)NCc3ccc4c(c3)OCO4)ccc21`, 5.54%; in that of `COC(=O)CN1C(=S)N(c2ccccc2)C(=O)C1CC(=O)Nc1ccc(Cl)cc1` (centres undefined), -2.88%.
On to `CCc1cc(CNC(=O)CC2C(=O)NCCN2Cc2ccccc2C(F)(F)F)on1` (centres undefined), for which the max response is -1.48%.
In the case of `COc1ccc(-n2nc(C(=O)Nc3cc(OC)c(OC)c(OC)c3)c3ccccc3c2=O)c(OC)c1`, the max response is 7.65%.
In the case of `CC(=O)Nc1ccc(NC(=O)CN2CCCC(C)C2)c(Cl)c1` (centres undefined) it was 22.7% (active); in that of `COC(=O)c1ccccc1NC(=O)C1(S(=O)(=O)c2ccc(Cl)cc2)CC1`, -5.97%; in that of `O=C(NCc1ccco1)C(=O)c1cn(CC(=O)N2CCCCCC2)c2ccccc12`, 2.39%.
In the case of `COc1ccc(-c2noc(COc3ccc(Cl)c(C)c3)n2)cc1` it was 8.61%.
In the case of `O=C(NCCCn1ccnc1)c1cc(Br)c(Br)s1` it was -0.73%.
Regarding `COc1ccc(C)cc1N(C(=O)Cn1nnc(-c2ccc(C)o2)n1)C(C(=O)NC1CCCC1)c1ccncc1` (centres undefined), the max response is -6.77%.
In the case of `CC(=O)N1CCN(CC(c2ccccc2)c2ccccc2)CC1` it was -2.13%; in that of `Cc1ccc(C(=O)NCCNS(=O)(=O)c2ccccc2)cc1`, -4.96%.
The value for `Cc1ccc(F)c(NC(=O)CCc2ccccc2)c1` was 33% (active); that for `O=C(COC(=O)CNC(=O)c1ccccc1F)NCC(F)(F)F` was -1.02%; that for `CCCN(CC1COc2ccccc2O1)C(=S)Nc1ccc(C)cc1` (centres undefined) was -5.79%.
In the case of `Clc1ccc(Cc2nnc(-c3cccs3)o2)cc1` it was 32.7% (active).
For the compound `CC(Sc1nc2cc(Cl)ccc2s1)C(=O)Nc1ccc2c(c1)OCO2` (centres undefined), the max response is 29% (active).
Take `CCC1CCCCN1C(=O)CSc1nc2c(c(=O)n1C)SC(C)C2` (centres undefined): the max response was 0.908%.
In the case of `Cc1nc2sccn2c(=O)c1S(=O)(=O)NCCc1ccccc1` it was -3.53%.
In the case of `Cc1cc2c(cc1C)N(Cc1ccccc1)C1=NCCCN12` it was -2.27%; in that of `CCOc1cc(/C=N/Nc2cc(C)nc3ccc(C)cc23)ccc1O`, 17.3% (active).
In the case of `COC(=O)C(C(=O)Nc1cccc(C)n1)C1CCCCCC1` (centres undefined) it was 0.569%; in that of `COc1ccc(-n2c(-c3ccc(OC)c(OC)c3)n[nH]c2=S)cc1`, -1.61%.
`Cc1nc(Cl)cc(N/N=C/c2ccccc2)n1`: the max response is 9.02% (active).
In the case of `O=C(/C=C/c1ccc(Cl)cc1Cl)NCc1ccco1` it was 34.8% (active); in that of `O=C(NCc1ccco1)C1(c2ccc(Cl)cc2)CCCC1`, -3.56%.
On to `Cc1c(CC(=O)NCCCCCC(=O)O)c(=O)oc2cc3occ(-c4ccccc4)c3cc12`, for which the max response was -1.63%.
The value for `COc1ccc(C(=O)CSc2nccc(=O)[nH]2)cc1` was 8.3%.
In the case of `O=C(O)c1[nH]c2ccccc2c1C(c1cccc(O)c1)c1c(C(=O)O)[nH]c2ccccc12` it was -0.808%.
In the case of `CC(C)(C)C(=O)NC1CC2CCCC(C1)N2C(=O)Nc1ccccc1F` (centres undefined) it was -1.8%.
As for `CCCCCNC(=O)Cc1ccc(OC)cc1`, the max response was -1.71%.
In the case of `CC(C)Oc1ccccc1C(=O)NC(CO)C(=O)O` (centres undefined) it was 5.75%; in that of `COc1ccc(NS(=O)(=O)c2ccc(O)c(C(=O)OCC(=O)NC3CCCCC3)c2)cc1`, 0.885%.
In the case of `Cc1occc1C(=O)NNC(=S)NCC(C)C` it was -3.12%; in that of `CCN(CC)S(=O)(=O)c1ccc(NC(=O)c2cnc(C)cn2)cc1`, 0.654%; in that of `O=C(COC(=O)C1CC2C=CC1C2)Nc1ccccc1` (centres undefined), 27.3% (active).
`CC(C)C(C)NC(=O)COc1nc2ccccc2nc1N(C)C1CCCCC1` (centres undefined): the max response is -4.63%.
For the compound `O=C1CCCC(O)=C1N=Nc1ccc(S(=O)(=O)N2CCOCC2)cc1`, the max response is 16%.
In the case of `O=C(NCc1ccccc1)C(c1cccnc1)N(C(=O)c1csnn1)c1ccc(F)cc1` (centres undefined) it was -4.58%; in that of `Cc1ccc2nc(Nc3ccccc3)cc(C)c2c1`, 51.1% (active).
For the compound `CC(C)=NN1C(=O)c2ccccc2NC1(C)C`, the max response was 37.9% (active).
The value for `COc1cccc(NC(=O)C(Sc2nc3ccccc3c(=O)n2CC(C)C)c2ccccc2)c1` (centres undefined) was 0.135%; that for `Cc1ccc(C(=O)N(CC(=O)NC2CCCC2)c2ccc(F)cc2)s1` was -2.41%; that for `Cn1c(Cc2cccc3ccccc23)nnc1SCC(=O)N1CCN(c2cccc(Cl)c2)CC1` was -3.1%.
In the case of `CCOC(=O)Cn1c(=O)n(Cc2ccc(OC)cc2)c(=O)c2cccnc21` it was -5.57%.
In the case of `CCOc1cc(NC(=S)NCCCN(C)C)c(OCC)cc1NC(=O)C1CC1` it was -1%; in that of `COc1ccc(CCN(C(=O)COc2ccccc2)c2nc(-c3ccccc3)cs2)cc1OC`, 5.03%; in that of `O=C(c1ccc(Cl)c(Cl)c1)N1CCCC1`, -2.63%.
As to `O=C(NCCc1csc(-c2ccccc2)n1)c1ccccc1F`, the max response is 17.6% (active).
In the case of `CCCNC(=S)N1CCCC(c2nc3ccccc3[nH]2)C1` (centres undefined) it was -2.62%; in that of `CCCCSCCCNC(=O)C1CCC(CNS(=O)(=O)c2ccc(NC(C)=O)cc2)CC1` (centres undefined), 0.78%; in that of `CC1CCCN(S(=O)(=O)c2ccc(N(C(=O)c3cnccn3)C(C(=O)NC3CCCCC3)c3cccs3)cc2)C1` (centres undefined), -3.46%.
For the compound `C/C(=N\Nc1ncc(Cl)cc1Cl)c1cccs1`, the max response is 45.9% (active).
In the case of `O=C(NCCc1ccccc1)c1ccc(NC2=NC3CS(=O)(=O)CC3S2)cc1` (centres undefined) it was 3.38%.
The value for `COc1ccc(N2C(=O)NC(NS(=O)(=O)c3ccc(Cl)cc3)(C(F)(F)F)C2=O)cc1` (centres undefined) was -5.1%.
